Each structure is given as a SMILES string. Results filed as inconclusive are left out. Entries that show only a call come without a potency. Active and inactive are the calls of the source. Unless noted, calls come from the whole dose curve; as a rule, active = well fitted curve in the direction sought with a large enough effect; inconclusive = small, poorly fitted or top-dose-only effect, or another doubt; inactive = no such curve, though single readings can be large; an effect the other way counts as inactive or inconclusive.

Assay [1] can be described thus: Primary qHTS for inhibitors of La Crosse Virus (LACV) - induced cell death in SH-SY5Y cells (AID 1508616).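 For activity change: top concentration of the series differs between compounds; higher means more rescue of cells from virus-induced death.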 Note: potency is the fitted concentration of half-maximal effect. In a few lines:
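Protection against LACV-induced cell death is scored in SH-SY5Y cells exposed to compounds and virus (0.01 MOI) for 6 days. Data normalized to virus-infected DMSO wells and virus-free DMSO wells.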

A short description of assay [2]: Primary qHTS for small molecule stabilizers of the endoplasmic reticulum resident proteome: Secreted ER Calcium Modulated Protein (SERCaMP) assay (AID 1508630). Summed up: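 GLuc-SERCaMP-expressing SH-SY5Y cells, pretreated 16 h with compound, are challenged with thapsigargin to empty ER calcium stores; after 4 h, coelenterazine is added directly to the medium and luminescence is imaged.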
(Quantitative high-throughput screening tests each substance at several concentrations.)

Assay [3] deals with Calcium and integrin-binding protein 1 (Homo sapiens) (UniProt Q99828). In words: Primary qHTS for Identification of Calcium Integrin Binding Protein 1 (CIB1) Competitor (AID 1508620). Note: top concentration of the series differs between compounds. Summed up: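 Fluorescence polarization competition: GST-tagged CIB1 (1 uM final) preincubated with compound 15 min at room temperature, then FITC-labelled alphaIIb peptide (100 nM final) added. After 15 min at room temperature, polarization read at Ex 480/Em 540.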

For assay [4] the target is unchanged. Kind of assay: Validation qHTS for Identification of Calcium Integrin Binding protein 1 (CIB1) Competitor (AID 1508618). In a few lines: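 CIB1-GST (1 uM final) incubated 15 min at room temperature with compounds (up to 114 uM), then FITC-labelled alphaIIb peptide (100 nM) added. FP read (Ex 480/Em 540) after 15 min, pH 7.4 buffer containing 5 mM CaCl2.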
Assay [5] concerns the target Papain (Carica papaya) (UniProt P00784). Kind of assay: Primary qHTS assay for inhibitors of the protease papain (AID 1645873).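 Note: papain turnover of Z-FR-AMC read as the AMC fluorescence gain over 10 min.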 Note: potency is the fitted concentration of half-maximal effect.
Assay [6] can be described thus: Cytotoxicity counterscreen for inhibitors of SARS-CoV-2 cell entry (AID 1645845; calls by dose curve; note: nearly all actives have a fitted effect of over 50% in size). The conditions noted are these: outcome: dose series up to 57.1 µM unless noted. Summed up:
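HEK293-ACE2 cells (Expi293F stably expressing human ACE2) seeded overnight, then compound for 1 h plus 48 h at 37C. Viability as ATP content by luminescence; normalized to wells with cells and media-only wells.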
For orientation: A counterscreen serves to expose hits that act by an unwanted route or on another target.

Assay [7] is described as follows: Primary qHTS to identify inhibitors of SARS-CoV-2 cell entry (AID 1645846; calls by dose curve; note: nearly all actives have a fitted effect of over 45% in size; note: potency is the fitted concentration of half-maximal effect). To be noted: activity change, negative = inhibition: at 57.1 µM (top of the series) unless noted. Summed up:
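Luminescence readout (Bright-Glo luciferase) 48 h after pseudoparticle addition. HEK293-ACE2 cells, 1500/well; compound pre-incubation 1 h; Normalized to spike PP and bald PP.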

Assay [8] can be described thus: Primary qHTS for inhibitors of nuclear receptor binding SET domain protein 2 (NSD2) in an isogenic RCH-ACV NSD2 p.E1099K mutant (9B) (AID 1645876). Note: nearly all actives have a fitted effect of over 70% in size.
A short description of assay [9]: Counterscreen qHTS for small molecule stabilizers of the endoplasmic reticulum resident proteome: GLuc-NoTag assay (AID 1508627).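 Note: SH-SY5Y cells given compound then 100 nM thapsigargin to empty ER calcium.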 In a few lines: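 SH-SY5Y cells stably expressing constitutively secreted GLuc without SERCaMP tag, exposed to compound for 19 hr, then to 100 nM thapsigargin for 4 hr at 37C. Medium luciferase was read by coelenterazine luminescence without lysis.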

Assay [10] can be described thus: A High-Content qHTS Against Drug Library for the Identification of Small Molecules that Inhibit DYT1 Early Onset Primary Dystonia-Associated Cell Pathology (AID 1645839; calls by dose curve). In a few lines: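 Flp-In T-REx 293 cells with tetracycline-inducible EGFP-delE hTOR1A (WT EGFP-hTOR1A as reference), 800 cells/well; compound added with tetracycline, 48 h at 37 C. Fixed, permeabilized cells imaged; %pathology (punctate TorsinA) primary, cell count counterscreen.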

A short description of assay [11]: Confirmatory qHTS to identify inhibitors of SARS-CoV-2 cell entry (AID 1645844; calls by dose curve; note: potency is the fitted concentration of half-maximal effect; nearly all actives have a fitted effect of over 45% in size). To be noted: SARS-CoV-2 pseudotyped particle cell entry, luciferase. In a few lines: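 HEK293-ACE2 cells were pretreated 1 h with compound, then infected with MLV-based pseudoparticles bearing C-terminally truncated Wuhan-Hu-1 spike for 48 h at 37C; luciferase luminescence normalized to spike PP and bald PP wells.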

The nature of assay [12]: VSVG counterscreen qHTS to identify inhibitors of SARS-CoV-2 cell entry (AID 1645847; calls by dose curve; note: potency is the fitted concentration of half-maximal effect; nearly all actives have a fitted effect of over 65% in size). The conditions noted are these: VSV-G pseudotyped particle entry, luciferase. Summed up: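 HEK293-ACE2 cells (Expi293F stably expressing human ACE2) were pretreated with compound for 1 h at 37 °C, then infected with MLV-based VSV-G pseudotyped particles for 48 h. Luciferase luminescence was normalized to VSV-G PP and bald PP wells.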

Sequence of Calcium and integrin-binding protein 1 (Homo sapiens) (Q99828 whole entry, looked up): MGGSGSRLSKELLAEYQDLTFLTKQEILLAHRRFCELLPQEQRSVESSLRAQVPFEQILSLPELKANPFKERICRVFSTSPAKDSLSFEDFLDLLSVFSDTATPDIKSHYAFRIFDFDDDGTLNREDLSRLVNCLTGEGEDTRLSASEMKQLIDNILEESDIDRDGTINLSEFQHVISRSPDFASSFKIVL
Sequence of Papain (Carica papaya) (P00784 whole entry, looked up): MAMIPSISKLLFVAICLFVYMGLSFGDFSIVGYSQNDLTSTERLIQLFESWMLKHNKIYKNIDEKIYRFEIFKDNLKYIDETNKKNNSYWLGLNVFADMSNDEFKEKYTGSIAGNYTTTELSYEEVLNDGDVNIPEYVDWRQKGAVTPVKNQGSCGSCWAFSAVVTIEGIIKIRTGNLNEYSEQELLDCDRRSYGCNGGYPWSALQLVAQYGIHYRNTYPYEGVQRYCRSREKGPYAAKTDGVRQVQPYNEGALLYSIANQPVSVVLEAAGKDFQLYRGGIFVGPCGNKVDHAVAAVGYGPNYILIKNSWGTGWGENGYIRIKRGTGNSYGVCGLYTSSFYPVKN

For the compound `C[C@@H]1O[C@H](C[N+](C)(C)C)CS1`, the Potency entry in [1] was “inactive”. Besides, the result in assay [2] was inactive.
As to `NC(Cc1ccc(N(CCCl)CCCl)cc1)C(=O)O` (stereo unspecified), the Potency in [1] was 0.794 µM (active). In addition, the result in assay [2] was inactive.
Turning to `C=CCN(C1=NCCN1)c1c(Cl)cccc1Cl`, in assay [1], the Potency entry is “inactive”. In addition, the result in assay [2] was inactive.
Take `CC1C/C=C/C(O)C(O)CC/C=C/c2cc(O)cc(O)c2C(=O)O1` (stereo unspecified): in [3], the Potency entry was “inactive”.
Turning to `O=C(NC1CN2CCC1CC2)c1cc2ccoc2cn1` (stereo unspecified), the Potency result in assay [4] and in [5] was “inactive” each time.
As to `O=c1ccc2[nH]cc(C3=CCNCC3)c2[nH]1`, in assay [4], the Potency result is “inactive”. Further, the result in assay [2] was inactive. In assay [5], the Potency is 25.1 µM (active).
Take `C/C(O)=C(\C#N)C(=O)Nc1cc(Br)ccc1Br`: the Potency result in [1] and in [8] was “inactive” throughout. Moreover, the outcome in [2] and in assay [6] was inactive. The activity change, negative = inhibition in assay [7] is -10.6%.
As to `c1ccc2c(c1)[I+]c1ccccc1-2`, the Potency result in assay [4] was “inactive”. The result in assay [2] was inactive.
Turning to `O=[N+]([O-])c1ccc2nc(N3CCNCC3)ccc2c1`, the Potency entry in assay [4] and in assay [5] was “inactive” in each case. The result in [9] was inactive.
Turning to `COc1ccc2c(c1)c(CCN1CCOCC1)c(C)n2C(=O)c1cccc(Cl)c1Cl`, the Potency result in [1] was “inactive”. In [2], the result was inactive.
Turning to `C[C@]12CC[C@@H](O)C[C@H]1CC[C@@H]1[C@@H]2CC[C@]2(C)C(=O)CC[C@@H]12`, the Potency result in assay [3] was “inactive”.
Take `CNc1ccc2oc(C[C@H]3O[C@@]4(CC[C@H]3C)O[C@H]([C@H](C)C(=O)c3ccc[nH]3)[C@H](C)C[C@H]4C)nc2c1C(=O)O`: the Potency result in assay [4] was “inactive”. In [2], the outcome was inactive.
As for `COc1cc(CC(C)N)c(OC)cc1I` (stereo unspecified), in [1], the Potency entry is “inactive”. Besides, the outcome in [2] was inactive.
As to `COC1CC(=O)C23C(=O)NC(CC(C)C)C2C(C)=C(C)C(OO)C3/C=C(\C)CCC(O)C1O` (stereo unspecified), the Potency result in [3] is “inactive”.
With `CCCN(CCC)[C@@H]1CCc2cccc(O)c2C1`, the Potency entry in assay [4] and in assay [5] was “inactive” in each case. Also, the outcome in assay [2] was inactive.
For the compound `N[C@@H](CCl)C(=O)O`, the Potency entry in [1] is “inactive”. The result in assay [2] was inactive.
For `O=C1/C(=C/c2ccccc2)C[C@@]2(O)[C@H]3Cc4ccc(O)c5c4[C@@]2(CCN3CC2CC2)[C@H]1O5`, the Potency result in assay [4] and in assay [5] was “inactive” each time.
On to `C[C@@H]1[C@@H]2Cc3ccc(O)cc3[C@@]1(C)CCN2CC1CC1`, for which the Potency entry in [1] was “inactive”. Besides, the outcome in assay [2] was inactive.
Turning to `CCn1cnc2c(Nc3cccc(Cl)c3)nc(N[C@@H]3CCCC[C@@H]3N)nc21`, the Potency entry in assay [4] and in [5] was “inactive” in each case. The outcome in assay [2] was inactive.
Turning to `CC(C)(O)[C@H]1O[C@H]2CC[C@@]3(C)[C@@](O)(CC[C@H]4Cc5c([nH]c6ccccc56)[C@@]43C)C2=CC1=O`, the Potency entry in assay [3] was “inactive”.
Consider `CCCSP(=O)(OCC)SCCC`, for which the Potency result in assay [10] is “inactive”.
Consider `CCOc1ccccc1-n1c(C(C)N2CCN(C(=O)COc3ccc(Cl)cc3)CC2)nc2ccccc2c1=O` (stereo unspecified), for which the results for the Potency in assay [11], in assay [7] and in [12] were 0.0192 µM (active), 10 µM (active) and 19.2 µM (active), respectively.
As to `CC1=C2C[C@H]3[C@@H](CC=C4C[C@@H](O)CC[C@@]43C)[C@@H]2CC[C@]12O[C@@H]1C[C@H](C)CN[C@H]1[C@H]2C`, the result in assay [6] was inactive. In addition, in [7], the Potency was 17.8 µM (active).
With `COc1cc(C)[nH]c(=O)c1CNC(=O)c1c(C)n([C@H](C)C2CCOCC2)c2ccccc12`, the compound was called inactive in [6].
As to `COc1cc(C(=O)O[C@H]2[C@@H]3C=CO[C@@H](O[C@@H]4O[C@H](CO)[C@@H](O)[C@H](O)[C@H]4O)[C@@H]3[C@@]3(CO)O[C@@H]23)ccc1O`, the Potency result in assay [3] and in [8] was “inactive” each time.
In the case of `O=C(N1CCOCC1)N1CCN(c2ccc(Cl)cc2)CC1`, the Potency result in [3] and in assay [8] was “inactive” each time.
For the compound `C[C@]12CC[C@H]3[C@@H]([C@H](O)CC4=CC(=O)CC[C@@]43C)[C@@H]1CC[C@@H]2O`, the Potency entry in assay [3] and in assay [8] was “inactive” throughout.

(Values after PubChem BioAssay (NCATS).)
